Records with an inconclusive call do not appear. Where a call stands in place of a potency, no number is given. Activity calls are given as the source filed them. Calls come from the whole dose curve; as a rule, active = well fitted inhibition curve with a large enough effect; inconclusive = small, poorly fitted or top-dose-only effect; inactive = flat fitted curve, though single readings scatter.
assay: Primary qHTS for inhibitors of nuclear receptor binding SET domain protein 2 (NSD2) in an isogenic RCH-ACV NSD2 p.E1099K mutant (9B) (AID 1645876); conditions: RCH-ACV (leukaemia line) NSD2 E1099K (9B) viability, CellTiter-Glo, 72 h; series mostly up to 44.9 µM; note: nearly all actives have a fitted effect of over 70% in size
Potency is the fitted concentration of half-maximal effect.

Row | SMILES | Potency
1 | C=C(CC)C(=O)c1ccc(OCC(=O)O)c(Cl)c1Cl | 21.1 µM (active)
2 | OC(CCN1CCCCC1)(c1ccccc1)c1ccccc1 | inactive
3 | COc1c2occc2c(OC)c2c(=O)cc(C)oc12 | inactive

From PubChem BioAssay (NCATS)
